What all share (format): functional
In assay [1] the test system is Plasmodium falciparum. Put plainly: GSK_TCMDC: Inhibition of Plasmodium falciparum 3D7 in whole red blood cells, using parasite LDH activity as an index of growth. Test compounds present at 2uM.
In assay [2] the test system is Plasmodium falciparum. Briefly: GSK_TCMDC: Inhibition of Plasmodium falciparum Dd2 in whole red blood cells, using parasite LDH activity as an index of growth. Test compounds present at 2uM.
A further assay deals with HepG2. Put plainly: GSK_TCMDC: Percent inhibition of human HepG2 cell line. Test compounds present at 10uM.

As to `COc1cc(CCNc2nc(NCc3cccc4ccccc34)nc(N3CCC(N)CC3)n2)ccc1O.O=C(O)C(F)(F)F`, the Inhibition (as a rule, the change of the read-out against control, counted positive when it falls) with Plasmodium falciparum [1] was 100%; in the assay on Plasmodium falciparum [2], 59%; in the assay on HepG2 it was 16%.

On to `COc1ccc2nc3cc(Cl)ccc3c(Nc3ccc(O)c(CN4CC5CCC(CC5)C4)c3)c2c1.Cl`, for which the figures for the Inhibition in the assay on Plasmodium falciparum [1], in the assay on Plasmodium falciparum [2] and with HepG2 were 100%, 100% and 17%, respectively.

In the case of `Fc1ccc2[nH]c(-c3cccc(-c4ccc(CN5CCN(c6cnccn6)CC5)cc4)c3)nc2c1.O=C(O)C(F)(F)F`, the Inhibition in the assay with Plasmodium falciparum [1] was determined as 96%; in the assay with Plasmodium falciparum [2] it was 31%; in the assay on HepG2, 19%.

Turning to `Cc1noc(C)c1-c1cccc(CNCc2ccc(-c3ccc(-c4nc5ccccc5[nH]4)s3)cc2)c1.O=C(O)C(F)(F)F`, the Inhibition was 100% in the assay with Plasmodium falciparum [1], 79% in the assay with Plasmodium falciparum [2] and 41% in the assay with HepG2.

As for `COc1cc2nc(N3CCC(CNC(=O)c4ccc(OC(F)(F)F)cc4)CC3)nc(N)c2cc1OC.O=C(O)C(F)(F)F`, the Inhibition amounted to 100% in the assay with Plasmodium falciparum [1], 98% in the assay on Plasmodium falciparum [2] and 16% in the assay with HepG2.

For the molecule `O=C(/C=C/c1ccc(Cl)c(Cl)c1)NCCCCCN1CCC(NC(=O)Nc2ccc(Cl)cc2Cl)CC1`, the Inhibition in the assay on Plasmodium falciparum [1] is 91%; in the assay on Plasmodium falciparum [2], 33%; in the assay with HepG2, 96%.

As for `Cc1ccc2[nH]c(-c3ccc(C=CC(=O)NC4CCN(Cc5ccccc5)CC4)cc3)nc2c1`, the Inhibition in the assay with Plasmodium falciparum [1] came to 100%; with Plasmodium falciparum [2], 92%; in the assay with HepG2, 9%.

For the molecule `CC(=O)Nc1cc(C(=O)Nc2cccc(-c3csc(-c4nc5ccccc5[nH]4)c3)c2)ccc1C`, the Inhibition is 94% with Plasmodium falciparum [1], 66% in the assay with Plasmodium falciparum [2] and 31% in the assay with HepG2.

With `O=C(N[C@@H](CC1CCCCC1)C(=O)NCCN1CCCC1)c1ccc(O)c(-c2cccc(C(F)(F)F)c2)c1`, the values for the Inhibition with Plasmodium falciparum [1], with Plasmodium falciparum [2] and in the assay on HepG2 were 99%, 55% and 0%, respectively.

As for `CCCCc1ccc(-c2nc(NC(=O)Nc3[nH]c(-c4ccccc4)nc3C(=O)OCC)c(C(=O)OCC)[nH]2)cc1`, the Inhibition amounted to 95% in the assay on Plasmodium falciparum [1], 26% in the assay on Plasmodium falciparum [2] and 0% in the assay on HepG2.

Take `Cc1cc(NC(=O)Nc2ccc(I)c(OCCN(C)C)c2)ccc1Br.Cl`: the Inhibition in the assay with Plasmodium falciparum [1] is recorded as 100%; in the assay on Plasmodium falciparum [2], 42%; with HepG2 it was 18%.

Consider `CN1CCN(CCCNCc2cccc(Nc3nccc(Nc4ccc(Oc5ccccc5)cc4)n3)c2)CC1`, for which the results for the Inhibition with Plasmodium falciparum [1], with Plasmodium falciparum [2] and with HepG2 were 100%, 80% and 97%, respectively.

`C[C@H](Cc1ccc(OCCCCCCOc2ccc(C[C@@H](C)NC[C@H](O)c3cccc(Cl)c3)cc2)cc1)NC[C@H](O)c1cccc(Cl)c1.Cl`: the Inhibition in the assay on Plasmodium falciparum [1], in the assay on Plasmodium falciparum [2] and with HepG2 was 99% each time.

On to `Cl.Ic1cc(Nc2ncnc3ccsc23)ccc1OCc1ccccc1`, for which the Inhibition came out at 100% with Plasmodium falciparum [1], 81% in the assay on Plasmodium falciparum [2] and 22% in the assay with HepG2.

Regarding `CN(C)CC1CCCN1Cc1ccccc1-c1cnn(C)c(=O)c1Oc1cccc(C#N)c1.O=C(O)C(F)(F)F` (stereo not given), the Inhibition was 92% with Plasmodium falciparum [1], 15% with Plasmodium falciparum [2] and 26% in the assay on HepG2.

As to `O=C(NC1CCN(Cc2ccc(Cl)cc2)CC1)c1cn(-c2ccccc2)nc1-c1cccnc1`, the Inhibition in the assay with Plasmodium falciparum [1] amounted to 93%; in the assay with Plasmodium falciparum [2] it was 9%; in the assay on HepG2, 13%.

With `CCCNC[C@@H](O)[C@H](Cc1ccccc1)NC(=O)c1cc2c3c(c1)c(CC)cn3CCS(=O)(=O)N2C`, the values for the Inhibition in the assay with Plasmodium falciparum [1], in the assay with Plasmodium falciparum [2] and with HepG2 were 97%, 98% and 0%, respectively.

Regarding `CCN(CCNC(=O)C1CCN(c2cc(-c3cccc(C)c3)ncn2)CC1)Cc1ccccc1`, the Inhibition was 83% with Plasmodium falciparum [1], 72% in the assay with Plasmodium falciparum [2] and 24% in the assay with HepG2.

In the case of `CN1CCC(Oc2ccc(Nc3nccc(NCC(O)c4ccccc4)n3)cc2Cl)CC1` (stereo not given), the Inhibition amounted to 100% in the assay on Plasmodium falciparum [1], 99% in the assay on Plasmodium falciparum [2] and 46% in the assay on HepG2.

For the molecule `Clc1ccccc1CNc1noc(-c2sccc2Br)n1`, the Inhibition came out at 97% in the assay on Plasmodium falciparum [1], 93% in the assay on Plasmodium falciparum [2] and 0% in the assay on HepG2.

`O=C(NCCCCCN1CCCN(C(=O)Nc2ccc(Cl)c(C(F)(F)F)c2)CC1)C1CC1c1ccc(Cl)c(Cl)c1` (stereo not given): the Inhibition with Plasmodium falciparum [1] stood at 100%; in the assay with Plasmodium falciparum [2] it was 1%; in the assay with HepG2 it was 41%.

In the case of `Cn1nc(C(F)(F)F)c(-c2ccc(Br)cc2)c1NC(=O)Nc1ccc(F)cc1F`, the Inhibition with Plasmodium falciparum [1] came out at 99%; with Plasmodium falciparum [2], 99%; with HepG2 it was 16%.

With `Cl.O=C(Nc1ccc(Cl)cc1)Nc1cccc(-c2cc(CNCCc3ccccc3)oc2-c2ccncc2)c1`, the Inhibition worked out at 100% with Plasmodium falciparum [1], 92% in the assay on Plasmodium falciparum [2] and 40% in the assay on HepG2.

For `COc1cc(NC(=O)c2sc(-c3ccc(Cl)cc3)cc2Cl)ccc1OCCN1CCCC1.O=C(O)/C=C\C(=O)O`, the Inhibition in the assay on Plasmodium falciparum [1] is on record as 93%; with Plasmodium falciparum [2] it was 21%; in the assay with HepG2 it was 72%.

For `Cc1ccc(S(=O)(=O)NC2CCN(c3ccnc4cc(Cl)ccc34)C2)cc1.O=C(O)C(F)(F)F` (stereo not given), the results for the Inhibition in the assay on Plasmodium falciparum [1], in the assay on Plasmodium falciparum [2] and in the assay with HepG2 were 99%, 90% and 21%, respectively.

In the case of `O=C(Nc1cccc(CN2CCCN(Cc3ccc(O)cc3)CC2)c1)c1cccc(Cl)c1.O=C(O)C(F)(F)F`, the Inhibition came to 96% in the assay on Plasmodium falciparum [1], 41% in the assay on Plasmodium falciparum [2] and 10% in the assay with HepG2.

As to `CCn1nc(C(=O)NC2CCOc3ccccc32)c2ccccc2c1=O` (stereo not given), the Inhibition is given as 86% with Plasmodium falciparum [1], 59% in the assay with Plasmodium falciparum [2] and 13% in the assay on HepG2.

Consider `CCOc1ccc2c(=NN=Cc3cccc(F)c3)cc(C)[nH]c2c1`, for which the Inhibition in the assay on Plasmodium falciparum [1] was 100%; in the assay with Plasmodium falciparum [2] it was 100%; in the assay on HepG2, 0%.

As to `CCCN1CCc2c(sc3nc(SCC(=O)Nc4ccc(C)cc4)n(-c4ccc(C)cc4)c(=O)c23)C1`, the Inhibition in the assay on Plasmodium falciparum [1] is given as 92%; with Plasmodium falciparum [2] it was 71%; with HepG2, 0%.

As for `Clc1cccc(C23N/C(=N\c4nc5ccccc5[nH]4)NC2(c2ccccc2)N/C(=N\c2nc4ccccc4[nH]2)N3)c1` (stereo not given), the Inhibition with Plasmodium falciparum [1] was 85%; in the assay with Plasmodium falciparum [2], 88%; with HepG2 it was 0%.
